# An excerpt weighted towards active compounds, which were near 7.6% of everything screened.
# SW480 rereplic = A quantitative high throughput screen for small molecules that induce DNA re-replication in SW480 colon adenocarcinoma cells; SW480 DNA re-replication, Hoechst DNA content imaging, 48 h; Potency, µM (top dose mostly 46.1 µM), for inactives: top-dose re-replication activation, hits mostly activators; actives 1.8% (n = 340,000); also: potency is read from the fitted curve at half-maximal effect; % of control where 0% means no effect; nearly all actives have a fitted effect of over 55% in size
#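 Cells (250 per well) received 23 nL compound or DMSO by pin tool and were kept 48 hr at 37 C, 5% CO2. Nuclei were then stained with Hoechst for 40 min and scanned for DNA content.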
# MCF10A rerep = A quantitative high throughput screen for small molecules that induce DNA re-replication in MCF 10a normal breast cells; MCF 10A DNA re-replication, Hoechst nuclear intensity, 48 h; Potency, µM (highest dose often 46.1 µM), for the others: at the highest dose activity, positive = re-replication, most hits filed as activators; actives 2.9% (n = 350,000); AID 624296, 2012; also: potency is read from the fitted curve at half-maximal effect; % of control where 0% means no effect; nearly all actives have a fitted effect of over 50% in size
# KB-3-1 tox = qHTS assay for MDR1-selective chemotherapeutics: Primary screen using the parental adenocarcinoma cell KB-3-1. actives 1.4% (n = 400,000). Potency, µM (doses to about 46.1 µM), actives largely listed as cytotoxic. AID 1347075, 2019. KB-3-1 viability, CellTiter-Glo ATP luminescence, 72 h; also: potency is read from the fitted curve at half-maximal effect; % is scaled to controls: 0 for no effect and ±100 for the full control effect; nearly all actives have a fitted effect of over 60% in size
#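 Using CellTiter-Glo luminescence, growth of non-resistant KB-3-1 adenocarcinoma cells is assessed 72 h after pin-tool compound addition at 37 °C. Normalized responses across the concentration series yield fitted curves.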
# KCNH2 3.1 inh = qHTS for Inhibitors of KCHN2 3.1: Mutant qHTS | U2OS KCNH2 3.1, thallium flux FluxOr; active compounds read low | activity change, % (tested at about 1.8 µM) | actives 0.95% (n = 340,000);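 active = maximum activity change below -70%; inconclusive = maximum activity change from -70% to -50%; inactive = maximum activity change above -50%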;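 also: thallium influx rate constant from kinetic fluorescence after stimulation buffer; % is scaled to controls: 0 for no effect and ±100 for the full control effect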
#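 FluxOr-based Tl+ influx in U2OS cells transduced with KCNH2 3.1 virus; rate constants normalized to DMSO controls.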
# KB-V1 cytotox = qHTS assay for MDR1-selective chemotherapeutics: Primary screen using the drug-selected MDR subline cells KB-V1. actives 3.4% (n = 400,000). Potency, µM (top dose mostly 46.1 µM), most hits filed as cytotoxic. KB-V1 MDR cells viability, CellTiter-Glo, 72 h; also: potency is read from the fitted curve at half-maximal effect; % is scaled to controls: 0 for no effect and ±100 for the full control effect; nearly all actives have a fitted effect of over 60% in size
#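 Luminescent ATP read-out (CellTiter-Glo, 10 min) measures survival of drug-selected KB-V1 MDR cells after 72 h, 37 degrees C compound exposure. Medium: phenol-red-free DMEM, 10% FBS. Values from fitted concentration-response curves.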
# hERG WT inh = qHTS for Inhibitors of KCHN2 3.1: Wildtype qHTS | U2OS, BacMam KCNH2, thallium flux FluxOr; active compounds read low | activity change, % at 1.84 µM | actives 0.37% (n = 340,000) | AID 720551, 2013;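 active = maximum activity change below -70%; inconclusive = maximum activity change between -70% and -50%; inactive = maximum activity change above -50%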; also: % is scaled to controls: 0 for no effect and ±100 for the full control effect
# Target sequence (Q12809 whole entry, looked up): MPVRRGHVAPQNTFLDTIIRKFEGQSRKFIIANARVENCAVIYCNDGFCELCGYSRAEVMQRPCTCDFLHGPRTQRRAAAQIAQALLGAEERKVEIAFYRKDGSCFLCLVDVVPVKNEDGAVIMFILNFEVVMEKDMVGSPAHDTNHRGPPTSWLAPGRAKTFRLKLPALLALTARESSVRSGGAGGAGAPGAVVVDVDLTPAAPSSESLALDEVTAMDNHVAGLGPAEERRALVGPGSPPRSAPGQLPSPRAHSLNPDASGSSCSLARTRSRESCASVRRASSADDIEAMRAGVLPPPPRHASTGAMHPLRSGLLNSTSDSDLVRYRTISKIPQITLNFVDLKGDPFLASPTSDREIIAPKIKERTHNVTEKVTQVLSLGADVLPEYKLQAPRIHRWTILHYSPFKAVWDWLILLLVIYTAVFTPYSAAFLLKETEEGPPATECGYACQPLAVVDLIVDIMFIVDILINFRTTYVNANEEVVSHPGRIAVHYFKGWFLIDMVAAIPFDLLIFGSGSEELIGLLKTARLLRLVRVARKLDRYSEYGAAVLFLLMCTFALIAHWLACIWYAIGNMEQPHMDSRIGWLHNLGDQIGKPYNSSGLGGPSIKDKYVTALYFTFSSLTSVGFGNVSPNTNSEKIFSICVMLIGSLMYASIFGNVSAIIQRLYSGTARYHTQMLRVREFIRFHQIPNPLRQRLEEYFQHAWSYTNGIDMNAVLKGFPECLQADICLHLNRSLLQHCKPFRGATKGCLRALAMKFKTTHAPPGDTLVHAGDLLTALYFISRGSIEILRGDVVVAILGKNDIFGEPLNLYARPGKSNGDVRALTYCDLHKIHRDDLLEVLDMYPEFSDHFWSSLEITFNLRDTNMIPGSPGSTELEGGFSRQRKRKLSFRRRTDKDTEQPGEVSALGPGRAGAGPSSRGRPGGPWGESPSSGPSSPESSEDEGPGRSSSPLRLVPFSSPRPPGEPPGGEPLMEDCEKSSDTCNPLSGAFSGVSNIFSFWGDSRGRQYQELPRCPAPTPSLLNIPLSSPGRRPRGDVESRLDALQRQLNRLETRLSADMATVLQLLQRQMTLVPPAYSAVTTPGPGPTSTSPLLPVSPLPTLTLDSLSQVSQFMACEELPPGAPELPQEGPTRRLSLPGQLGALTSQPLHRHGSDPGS
#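 U2OS cells transduced with wild-type KCNH2 virus are loaded with FluxOr dye for 45 min, and thallium flux is measured in kinetic reads before and after stimulation buffer. Rate constants are normalized to DMSO controls.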
# Starred values were filed as active, the others as inactive; i = inactive; ? = inconclusive; . = not tested or not shown; ! = repeats disagree; [ ] = remark or other dose. Unless noted, calls follow the shape of the dose curve; as a rule, active = well fitted curve in the direction sought with a large enough effect; inconclusive = small, poorly fitted or top-dose-only effect, or another doubt; inactive = no such curve, though single readings can be large; an effect the other way counts as inactive or inconclusive.
SMILES,SW480 rereplic,MCF10A rerep,KB-3-1 tox,KCNH2 3.1 inh,KB-V1 cytotox,hERG WT inh
CC(C)(CC(=O)N1CCN(c2ccc(Cl)cc2)CC1)CC1=NS(=O)(=O)c2ccccc2N1,2%,0%,15µM*,-36,4.1µM*,-10
Cc1ccc(S(=O)(=O)NCCN=C(CN2CCOCC2)NS(=O)(=O)c2ccc(C)cc2)cc1,-3%,256%[0.0737 µM],i,0,i,-6
CCOc1ccc(OCC)c(NC(=O)CSc2nc3c(c(=O)n(C)c(=O)n3C)n2C(C)C)c1,18%,30%,?,-3,18µM*,15
O=S(=O)(Nc1ccc(N2CCCCC2)cc1)c1ccccc1,20%,11%,i,8,21µM*,4
COc1cc(CN2CCC(CO)(CCOc3ccccc3)CC2)cc(OC)c1,-5%,?,i,?,?,19
CN(C)c1cc[n+](CC(=O)Nc2ccc(OC(F)F)cc2)cc1,-9%,-8%,4.1µM*,-26,i,-6
Clc1ccc(/C=C/c2nc3ccccc3[nH]2)c(Cl)c1,?,16µM*,i,2,?,-5
O=[N+]([O-])c1ccc2[nH]c(=S)sc2c1,-1%,?,?,-9,12µM*,12
C[C@H](CO)N1C[C@H](C)[C@@H](CN(C)C)Oc2c(NS(=O)(=O)c3cn(C)cn3)cccc2C1=O,0.92µM*,-9%,i,3,i,-2
COc1ccc(NC(=O)C2Cc3c(-c4ccc(NC(C)=O)cc4)ccnc3O2)cn1 (stereo unspecified),.,.,10µM*,.,?,.
COc1cccc(CN2C(=NC(=O)CCC3CCCC3)SC3CS(=O)(=O)CC32)c1 (stereo unspecified),10%,9%,i,-2,i,-3
Cc1ccc(S(=O)(=O)N2CCOCC2)cc1C(=O)N1CCN(S(=O)(=O)c2ccccc2F)CC1,-16%,8%,i,-4,i,3
COc1cc(/C=C2/C(=N)N3C(=NC2=O)SN=C3S(C)(=O)=O)ccc1OS(=O)(=O)c1ccc(C)cc1,?,?,i,-3,i,7
C[C@H](CO)N1C[C@H](C)[C@@H](CN(C)Cc2ccccc2)Oc2c(NC(=O)Cc3ccccc3)cccc2C1=O,-5%,?,23µM*,-8,?,-1
CO/N=C/c1ccc(Sc2ccc(C)cc2)c([N+](=O)[O-])c1,-3%,?,i,-6,i,5
Cc1ccc(CNC(=O)c2ccc3c(=O)n(CC4CCCO4)c(=S)[nH]c3c2)cc1 (stereo unspecified),7%,?,i,-14,16µM*,-2
COc1ccc(CNC(=O)c2cc3c(=O)n(C)c4ccccc4c3n2C)c(OC)c1,.,.,i,.,i,.
CN1C(C(=O)NCc2ccco2)CC2Cn3c(nc4cc(Cl)c(Cl)cc43)C21 (stereo unspecified),-9%,?,i,0,i,-2
c1ccc(N2CCCCC2)c(Nc2nc3ccccc3n3cnnc23)c1,-76%,12µM*,?,-6,i,0
CC1CCCN(CCCNC(=O)c2cc3c(s2)-c2ccccc2OC3)C1 (stereo unspecified),?,?,?,-34,i,22
CN(Cc1ccccc1)S(=O)(=O)c1ccc(NC(=S)NC(=O)C2CCCC2)cc1,3.3µM*,15µM*,6.5µM*,.,4.1µM*,4
CCNc1nc(NC(C)(C)C)nc(Oc2ccc(=O)n(-c3ccccc3)n2)n1,-66%,-5%,i,-4,i,.
CC1CCN(S(=O)(=O)c2ccc3nc(-c4ccccn4)cc(C(=O)NCCN(C)Cc4ccccc4)c3c2)CC1,0%,0.73µM*,?,-28,i,16
Cc1ccc(N2C(=O)CN(Cc3sccc3C)C2=S)cc1C,0%,?,?,7,16µM*,2
CC1(COc2ccc(CC3SC(=O)NC3=O)cc2)CCCCC1 (stereo unspecified),12%,?,.,.,.,.
SMILES,SW480 rereplic,MCF10A rerep,KB-3-1 tox,KCNH2 3.1 inh,KB-V1 cytotox,hERG WT inh
CCCCOC(=O)c1ccc(NC(=O)C2(c3cccs3)CCOCC2)cc1,.,.,i,.,i,.
CCCN1C(=O)/C(=C/c2ccc(C)o2)SC1=Nc1ccc(OC)cc1,1%[9.22 µM],16µM*,i,-20,i,-11
CN1C(N)=NC(=O)/C1=C\c1ccc(Br)cc1,5%,-2%,i,23,i,-1
CCOC(=O)/C=c1\s/c(=C\c2ccc3c(c2)OCCO3)c(=O)n1CC(=O)NCC1CCCO1 (stereo unspecified),-2%,?,i,2,i,-19
CCN(CC(=O)NCc1ccc(Cl)cc1)C(=O)CN1C(=O)NC(CC)(c2ccccc2)C1=O (stereo unspecified),-2%,-1%,i,3,i,-6
Cc1c(Cl)c([N+](=O)[O-])nn1CCCC(=O)Nc1cccc(Cl)c1Cl,-7%,2%,i,3,16µM*,1
O=c1c2cc(N3CCOCC3)ccc2[nH]c(=S)n1Cc1ccccn1,-2%,?,i,25,i,-8
Nc1nc(Br)c2ccccc2c1-c1ccccc1,?,22µM*,i,-15,i,-9
C[n+]1c2n(c3ccccc31)N=C(c1cc(C(C)(C)C)c(O)c(C(C)(C)C)c1)CS2,?,16µM*,4.1µM*,-13,i,20
O=C1NC(c2ccc(Br)cc2)Nc2ccccc21 (stereo unspecified),?,18µM*,?,-3,6.5µM*,12

# Screening data as filed in PubChem.
